# From PubChem BioAssay
# Calls of active or inactive are those of the source. No rule for the calls is given here.
# Biological target: Pantothenate synthetase (Mycobacterium tuberculosis (strain ATCC 25618 / H37Rv)) (UniProt P9WIL5)
# Assay: Coupled enzyme confirmation of inhibitors against recombinant Mtb PanC (AID 375);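 also: 0% = full reaction with vehicle and 100% = no enzyme background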
# Details: coupled enzyme assay; at 10 µM, active compounds read high
# Sequence of Pantothenate synthetase (Mycobacterium tuberculosis (strain ATCC 25618 / H37Rv)) (P9WIL5 whole entry, looked up): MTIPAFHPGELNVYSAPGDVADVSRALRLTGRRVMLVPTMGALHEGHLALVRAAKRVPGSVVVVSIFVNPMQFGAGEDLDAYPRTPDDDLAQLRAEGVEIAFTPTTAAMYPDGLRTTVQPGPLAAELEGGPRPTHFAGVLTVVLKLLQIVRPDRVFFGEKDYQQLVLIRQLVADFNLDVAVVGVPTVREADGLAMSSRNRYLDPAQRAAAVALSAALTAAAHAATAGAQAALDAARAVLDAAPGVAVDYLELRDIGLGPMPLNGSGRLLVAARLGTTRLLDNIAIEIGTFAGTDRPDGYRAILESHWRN
row,SMILES,inhibition
1,O=C(c1ccc2c(c1)[nH]c(=S)n1c3ccccc3nc21)N1CCN(c2ncccn2)CC1,8% (inactive)
2,CC(C)(C)n1ncc2c(=O)n(CC(=O)NCc3ccccc3)cnc21,0% (inactive)
3,O=c1[nH]c(CN2CCN(Cc3ccccc3)CC2)nc2sc3c(c12)CCC3,0% (inactive)
4,Nc1c(C(=O)NCCc2ccccc2)nnn1Cc1ccccc1,0% (inactive)
5,CCOC(=O)c1[nH]c(C)c(C(=O)Nc2cc(OC)ccc2OC)c1C,0% (inactive)
6,CC(CCc1ccccc1)NCc1ccncc1 (stereo not given),5% (inactive)
7,Cc1cc(=O)oc2ccc(OCC(=O)N(Cc3ccc(F)cc3)Cc3ccco3)cc12,0% (inactive)
8,COc1ccc(-c2[nH]nc3c2C(c2ccncc2)C(C#N)=C(N)O3)cc1 (stereo not given),0% (inactive)
9,CC(=O)c1cnc2cc(-c3ccccc3)nn2c1C,0% (inactive)
10,O=C1C(CCS(=O)c2ccccc2)C(=O)N(c2ccccc2)N1c1ccccc1 (stereo not given),0% (inactive)
11,CCCN1C(=O)SC(CC(=O)Nc2ccc(Br)cc2)C1=O (stereo not given),2% (inactive)
12,CCOC(=O)N1CCN(C(=O)CN(C)S(=O)(=O)c2ccc(OC)c(OC)c2)CC1,0% (inactive)
13,CCOc1cc(N2CCOCC2)c(OCC)cc1NC(=O)COC(=O)CCc1c[nH]c2ccccc12,0% (inactive)
14,CCOc1ccc(-n2cc(C(=O)N3CCN(C)CC3)c3cc(OC)c(OC)cc3c2=O)cc1,0% (inactive)
15,COCCCNCC(=O)Nc1ccc(OC(F)(F)F)cc1,3% (inactive)
16,COC(=O)Nc1ccc(NC(C)=O)cc1,0% (inactive)
17,CCOCCCNC(=O)Cn1ncc2c(=O)oc3ccccc3c21,0% (inactive)
18,Cc1ccc(C)c(/C(O)=C2\C(=O)C(=O)N(CCCN3CCOCC3)C2c2cccnc2)c1 (stereo not given),2% (inactive)
19,Cc1ccc(C)c(OCCCC(C)(C)C(=O)O)c1,0% (inactive)
20,O=C(C1CC1)N1CCc2cc(Br)cc(S(=O)(=O)N3CCOCC3)c21,3% (inactive)

row,SMILES,inhibition
1,O=C(Nc1ccc(Cl)cc1C(=O)O)c1ccc2c(c1)C(=O)N(Cc1ccco1)C2=O,0% (inactive)
2,Cn1c(SCc2nc3ccccc3c(=O)[nH]2)nnc1-c1ccco1,13% (inactive)
3,c1nc(NCC2(N3CCOCC3)CCCCC2)c2ccsc2n1,0% (inactive)
4,COC(=O)CSc1nnc(-c2ccc(OC)cc2OC)o1,0% (inactive)
5,COC(=O)c1ccccc1NC(=O)Nc1cc(C)cc(C)n1,2% (inactive)
6,Cc1cc(NS(=O)(=O)c2ccccc2)n(-c2ccccc2)n1,0% (inactive)
7,CCOC(=O)c1cc2sccc2n1CC(=O)Nc1ccc(OC)cc1OC,0% (inactive)
8,Cc1nc2ccccc2c2oc(C(=O)NCCN3CCCCC3C)cc12 (stereo not given),0% (inactive)
9,CCCNC(=O)NC1C(NC(=O)NCCC)N(C)C(=O)N1C (stereo not given),5% (inactive)
10,CCOC(=O)c1cccc(NC(=O)CSc2nnc(-c3ccoc3C)n2CCOC)c1,1% (inactive)
11,COc1ccc(CC(=O)OCn2nnc3ccccc3c2=O)cc1,4% (inactive)
12,O=C(COc1ccc(Cl)cc1)NCc1nnc(SCC(=O)Nc2ccc3c(c2)OCCO3)o1,3% (inactive)
13,Cn1c(=O)n(CCC(=O)O)c2ccccc21,7% (inactive)
14,COc1ccc(-c2c(C(F)(F)F)oc3c(CN4CCN(C)CC4)c(O)ccc3c2=O)cc1,4% (inactive)
15,CCn1nccc1C(=O)Nc1cc(Cl)ccc1Cl,0% (inactive)
16,O=C(O)CSc1ccc2ccccc2n1,5% (inactive)
17,COc1ccc(-c2ccc(-c3noc(-c4ccccc4)n3)c(OC)n2)cc1,3% (inactive)
18,COCCCn1c(=N)c(C(=O)NCC2CCCO2)cc2c(=O)n3cccc(C)c3nc21 (stereo not given),0% (inactive)
19,Cc1ccc(NC(=O)CSc2nnc(-c3ccccn3)n2C)cc1,1% (inactive)
20,COc1ccccc1C(=O)Nc1ccccc1C(=O)N1CCCC1,1% (inactive)
